Active and inactive are the calls of the source.

Experiment [1] relates to XIP peptide (Xip251-270) binding. Nature of the experiment: XIP fragment 251-270 binding compounds – biochemical, small-molecule microarray, fluorescence 635/667 nm, 0.1 µg/mL protein, primary screen (AID 1182). To be noted: fluorescent protein binding, 635 nm, higher = more signal, called active from +8 up or from −8 down.
A further experiment deals with XIP peptide (Xip251-270). Put plainly: compounds binding XIP fragment 251-270 – biochemical, small-molecule microarray, fluorescence 635/667 nm, 0.5 µg/mL protein, primary screen (AID 1183). To be noted: fluorescence 635 nm, higher = more signal.
The nature of experiment [2]: blood-stage malaria parasite viability loss – strain 3D7, DAPI fluorescence, 100 nL, primary screen (AID 1184).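 Also: parasites grown inside human red blood cells in medium with human serum.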 Particulars: P. falciparum 3D7 growth, 3 d, higher = more signal.
Experiment [3] concerns the target Homeobox protein Hox-A13 (Mus musculus) (UniProt Q62424). Put plainly: disruptors of Hoxa13 oligonucleotide interaction – biochemical, fluorescence polarization, labeled oligonucleotide, primary screen (AID 1185). To be noted: Hoxa13:DNA binding, 15 min, higher = more signal, called active from +8 up or from −8 down.

Sequence of Homeobox protein Hox-A13 (Mus musculus) (Q62424 whole entry, looked up): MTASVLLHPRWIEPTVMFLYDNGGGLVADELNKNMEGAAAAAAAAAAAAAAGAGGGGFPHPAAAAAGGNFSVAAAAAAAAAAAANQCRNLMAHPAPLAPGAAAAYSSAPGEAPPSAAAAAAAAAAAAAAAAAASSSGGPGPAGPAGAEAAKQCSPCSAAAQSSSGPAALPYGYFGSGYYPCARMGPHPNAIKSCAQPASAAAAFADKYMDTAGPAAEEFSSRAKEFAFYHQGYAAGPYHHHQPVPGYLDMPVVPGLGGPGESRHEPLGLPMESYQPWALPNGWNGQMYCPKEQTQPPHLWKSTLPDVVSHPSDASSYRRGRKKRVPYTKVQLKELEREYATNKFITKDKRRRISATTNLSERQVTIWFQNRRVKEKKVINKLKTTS

Turning to `CCOC(=O)NN=C1C[C@@H](O)[C@@H](O)[C@@H]2[C@@H]3C(=O)N(Cc4ccccc4)C(=O)[C@@H]3CC[C@H]12`, the composite z-score in experiment [1] was -0.405 (inactive); in the experiment with XIP peptide (Xip251-270) it was 0.0213. The z-score in experiment [2] was -0.179; in experiment [3], -1.48 (inactive).
Turning to `CC(C)=CCCC(C)=CCON=C1C[C@@H](O)[C@@H](O)[C@@H]2[C@@H]3C(=O)N(C(C)(C)C)C(=O)[C@@H]3CC[C@@H]12`, the composite z-score in experiment [1] is -0.119 (inactive); with XIP peptide (Xip251-270), 0.233. Besides, the z-score was -1.34 in experiment [2] and -1.09 (inactive) in experiment [3].
Taken in the same sequence, the figures for `CCOC(=O)[C@H](Cc1ccccc1)NC(=O)CCC1CC(OC(=O)NCc2cccc3ccccc23)CC2(CCCC(COC(=O)NCc3cccc(C(F)(F)F)c3)O2)O1` (stereo partly specified) were 0.418 (inactive), 0.335, -1.39 and -4.31 (inactive).
The matching figures for `CO[C@@H]1C=CCC(=O)N[C@@H](C)C(=O)OC[C@@H](OC)[C@H](C)CCCC(=O)OC[C@H]1C`: -0.203 (inactive), 0.111, 0.0984 and -0.313 (inactive).
On to `CC(C)=CCCC(C)=CCON=C1C[C@@H](O)[C@@H](O)[C@@H]2[C@@H]3C(=O)N(Cc4ccccc4)C(=O)[C@@H]3CC[C@@H]12`, for which the composite z-score was 0.146 (inactive) in experiment [1] and 0.703 with XIP peptide (Xip251-270). In addition, the results for the z-score in experiment [2] and in experiment [3] were 0.83 and -0.241 (inactive), respectively.
For `CO[C@H]1COC(=O)CC=C[C@@H](C)[C@H](OC)COC(=O)CCC[C@@H]1C`, the composite z-score in experiment [1] is -0.283 (inactive); in the experiment with XIP peptide (Xip251-270), -0.15. In addition, the results for the z-score in experiment [2] and in experiment [3] were 0.0095 and -0.51 (inactive), respectively.
The matching figures for `CCOC(=O)[C@H](Cc1ccccc1)NC(=O)CCC1CC(OC(=O)NCc2cccc3ccccc23)CC2(CCCC(COC(=O)NCC(c3ccccc3)c3ccccc3)O2)O1` (stereo partly specified): 0.2 (inactive), 0.366, -1.83 and -4.93 (inactive).
The matching figures for `CON=Cc1ccc(C(=O)N2[C@H](c3ccc(C)cc3)[C@@H](C)CC[C@H]2C(=O)OC)cc1`: -0.288 (inactive), 0.488, -0.141 and -3.49 (inactive).
For the molecule `O=C1[C@H]2[C@H]3[C@H](O)[C@H](O)CC(=NOCc4ccccc4)[C@H]3CC[C@H]2C(=O)N1Cc1ccc2c(c1)OCO2`, the composite z-score in experiment [1] is -0.4 (inactive); in the experiment with XIP peptide (Xip251-270), -0.267. Moreover, the results for the z-score in experiment [2] and in experiment [3] were -0.437 and -3.74 (inactive), respectively.
The matching figures for `COc1ccc(O[C@H]2C=C[C@@H](c3ccccc3)O[C@@H]2CON=C(C)CCN2CCc3nc(-c4ccccc4)c(-c4ccccc4)cc3C2)cc1`: 0.276 (inactive), 0.445, -0.553 and -1.81 (inactive).
In the case of `CC(C)(C)N1C(=O)[C@H]2[C@H]3[C@H](O)[C@H](O)CC(=NOCc4ccccc4)[C@H]3CC[C@H]2C1=O`, the composite z-score was 0.082 (inactive) in experiment [1] and -0.112 in the experiment on XIP peptide (Xip251-270). In addition, the figures for the z-score in experiment [2] and in experiment [3] were 0.195 and -4.16 (inactive), respectively.
The matching figures for `CC(CCN1CCCCc2nc(C)c(C)cc21)=NO[C@@H](C)c1cn([C@H](CO)Cc2ccccc2)nn1`: 0.305 (inactive), 0.521, -0.257 and -4.4 (inactive).
As to `CCOC(=O)[C@H](CC(C)C)NC(=O)CCC1CC(OC(=O)NCCc2ccc(F)cc2)CC2(CCCC(COC(=O)NCC(c3ccccc3)c3ccccc3)O2)O1` (stereo partly specified), the composite z-score in experiment [1] was 0.298 (inactive); in the experiment on XIP peptide (Xip251-270), 0.836. The z-score is -1.02 in experiment [2] and -6.92 (inactive) in experiment [3].
The matching figures for `CC[C@@H](c1ccccc1)n1c(=O)n2n(c1=O)[C@H]1[C@H](O)[C@@H]3O[C@@H]3C(=NOC[C@@H](O)COCc3ccco3)[C@H]1CC2`: -0.0593 (inactive), -0.268, -0.949 and -3.57 (inactive).
Taken in the same sequence, the figures for `CC(=O)OC[C@H]1O[C@H](CC=NO[C@H](C)c2cn([C@H](CO)Cc3ccccc3)nn2)C=C[C@@H]1OC(C)=O` were 0.364 (inactive), 0.289, 0.242 and -1.83 (inactive).
The matching figures for `COC(=O)[C@H](C)NC(=O)CCC1CC(OC(=O)NCc2cccc3ccccc23)CC2(CCCC(COC(=O)NCC(c3ccccc3)c3ccccc3)O2)O1` (stereo partly specified): 0.519 (inactive), 0.583, -1.87 and -4.01 (inactive).
Take `CCOC(=O)[C@H](Cc1ccccc1)NC(=O)CCC1CC(OC(=O)NCc2ccc3c(c2)OCO3)CC2(CCCC(COC(=O)NCCc3ccccc3OC)O2)O1` (stereo partly specified): the composite z-score was 0.581 (inactive) in experiment [1] and 0.798 with XIP peptide (Xip251-270). Also, the z-score in experiment [2] is -1.78; in experiment [3] it was -4 (inactive).
The matching figures for `C[C@@H]1NC(=O)[C@@H](C)COC(=O)[C@H](C)NC(=O)[C@@H](C)COC1=O`: -0.287 (inactive), 0.158, -1.46 and 0.969 (inactive).
With `COc1cccc([C@H]2Oc3ccc(OC)cc3C(=NO[C@@H]3O[C@H](COC(C)=O)[C@@H](OC(C)=O)[C@H](OC(C)=O)[C@H]3OC(C)=O)[C@@H]2O)c1`, the composite z-score in experiment [1] is -0.481 (inactive); in the experiment on XIP peptide (Xip251-270), -0.172. Also, the z-score in experiment [2] is 0.956; in experiment [3], -5.19 (inactive).

The values above are taken from PubChem BioAssay.
